Reference: PubChem BioAssay
Values joined by “and” are separate entries in the source; they are usually repeats but may differ in a detail not shown here. Equal values may be shown once. Active and inactive are the calls of the source. Unless noted, the rule behind the calls is not given here.

Tests used:
[1] = circadian clock period modulators, cell-based, LOPAC library, luminescence reporter (AID 2774); details: circadian reporter cells, at 7 µM, actives lie on both sides;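 note: values are relative to mean of DMSO wells on each plate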
[2] = hESC survival regulators, cell-based (AID 493140); details: human embryonic stem cell survival screen; stronger effect = higher value;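 note: cells exposed to compounds for four days before counting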
[3] = liver-stage malaria parasite growth inhibition, primary screen, cell-based, HepG2, luciferase luminescence, HepG2 viability (AID 624349; in the data active = parasite load remaining mostly below about 12%, no sharp cut-off; inactive = mostly above about 10%;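 note: 100% = mean of DMSO negative control wells on the same plate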); details: P. berghei liver stage in HepG2, luciferase luminescence, concentration not given here; parasite load remaining: stronger effect = lower value; viability: measured here: HepG2 viability without parasites
[4] = test system: Hepatitis C virus NS3 helicase; experiment: HCV NS3 helicase inhibitors, primary screen, biochemical, fluorescence polarization, LOPAC1280 library (AID 687035; in the data active = inhibition above about 37%); details: Purified HCV NS3 helicase, Cy5-dT15 ssDNA binding fluorescence polarization; stronger effect = higher value; concentration not given here
[5] = Cy5 fluorescence quenching or enhancement artefacts, artefact control for HCV NS3 helicase inhibitor project, biochemical, LOPAC1280 (AID 687037); details: Cy5-DNA-NS3h complex fluorescence interference counterscreen
[6] = Cy5 fluorescence interference with SSB-bound oligo, artefact control for HCV NS3 helicase inhibitor project, biochemical, NIH Clinical Collection, E. coli SSB (AID 743268)
[7] = test system: Hepatitis C virus NS3 helicase; experiment: HCV NS3 helicase inhibitors, primary screen, biochemical, fluorescence polarization, NIH Clinical Collection (AID 743270); details: NS3 helicase binding to Cy5-dT15 DNA, stronger effect = higher value, concentration not given here
[8] = molecular target: Single-stranded DNA-binding protein (Escherichia coli (strain K12)) (UniProt P0AGE0); experiment: E. coli SSB displacement from DNA, counter-screen for HCV NS3 helicase inhibitor project, biochemical, fluorescence polarization, NIH Clinical Collection (AID 743271; in the data active = inhibition above about 28%); details: stronger effect = higher value, concentration not given here
[9] = fluorescence interference in NS3h assay format, artefact control for HCV NS3 helicase inhibitor project, biochemical, NIH Clinical Collection (AID 743272); details: fluorescence interference counterscreen, stronger effect = lower value;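 note: HCV NS3 helicase with a Cy5 labelled single stranded DNA probe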
[10] = test system: Neuropilin-2 / VEGF-C interaction (human); experiment: inhibitors of NRP2–VEGF-C binding, biochemical, microplate binding format, z-score (AID 743281); details: microplate NRP2/VEGF-C binding assay; stronger effect = lower value
[11] = modulation of C. elegans fzo-1 (AID 1259413);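 note: fzo-1 mutant C. elegans worms in liquid wells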; details: C. elegans fzo-1 modulator screen, mean read-out; stronger effect = higher value
[12] = test system: Aerobactin synthetase IucA (Klebsiella pneumoniae); experiment: IucA aerobactin synthetase inhibitors, biochemical, Tocris library, absorbance (AID 1345561); details: purified IucA enzyme assay, absorbance (OD) read-out; stronger effect = lower value;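 tested at 8 µM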;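 note: 100% = enzyme without compound and 0% = no enzyme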
[13] = sensitizers of A549 cells to miR-34 induction, primary screen, imaging, A549 dox-inducible miR-34, nuclei and caspase counts (AID 1347080;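 active = compounds whose cell count with miR-34 switched on is under 0.7 times the count with it off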); details: A549 miR-34 inducible, Hoechst nuclei count, 48 h
[14] = phospholipid biosynthesis inhibitors in animal cells, primary screen, cell-based, LOPAC library, screen 4 (AID 1347384); details: phospholipid biosynthesis inhibition screen, at 10 µM
[15] = viability rescue of complex I mutant cybrids, primary screen, cell-based, galactose medium, ATP luminescence (AID 1645843;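 active = z-score of at least 1.8 in each of two replicates, scored against plate mean and spread of sample wells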;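 note: positive z means more ATP and so rescue of galactose-driven cybrid death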); details: complex I mutant cybrid cells, 72 h, stronger effect = higher value
[16] = differential killing of epithelial or mesenchymal cells, primary screen, imaging, PC-3E GFP, TEM4-18 mCherry, co-culture (AID 1345086;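 active = compounds killing one labelled cell type while sparing the other, by normalised counts and ratio limits, not self-fluorescent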;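 note: cells exposed to compound for 72 h before imaging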;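 for red/green cell ratio (normalised): normalised mesenchymal count divided by normalised epithelial count so high means epithelial killing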); details: imaging cell counts, at 1 µM
[17] = molecular target: NAD(+) hydrolase SARM1 (Homo sapiens) (UniProt Q6SZW1); experiment: SARM1 TIR NADase inhibitors, cell lysate, NAD-Glo luminescence (AID 1508614;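 active = compound whose remaining NAD level is above about 45 nM, limit read from the data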;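 note: higher remaining NAD means stronger inhibition of SARM1 NADase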); details: SAM-TIR HEK293T lysate NADase, at 1 µM, stronger effect = higher value
[18] = stronger effect = lower value, cell number ratio, induced over uninduced
[19] = measured here: relative caspase fold change +Dox/-Dox
[20] = measured here: total cells with miR-34 induction, stronger effect = lower value
[21] = measured here: total cells without miR-34 induction

Sequence of NAD(+) hydrolase SARM1 (Homo sapiens) (Q6SZW1 whole entry, looked up): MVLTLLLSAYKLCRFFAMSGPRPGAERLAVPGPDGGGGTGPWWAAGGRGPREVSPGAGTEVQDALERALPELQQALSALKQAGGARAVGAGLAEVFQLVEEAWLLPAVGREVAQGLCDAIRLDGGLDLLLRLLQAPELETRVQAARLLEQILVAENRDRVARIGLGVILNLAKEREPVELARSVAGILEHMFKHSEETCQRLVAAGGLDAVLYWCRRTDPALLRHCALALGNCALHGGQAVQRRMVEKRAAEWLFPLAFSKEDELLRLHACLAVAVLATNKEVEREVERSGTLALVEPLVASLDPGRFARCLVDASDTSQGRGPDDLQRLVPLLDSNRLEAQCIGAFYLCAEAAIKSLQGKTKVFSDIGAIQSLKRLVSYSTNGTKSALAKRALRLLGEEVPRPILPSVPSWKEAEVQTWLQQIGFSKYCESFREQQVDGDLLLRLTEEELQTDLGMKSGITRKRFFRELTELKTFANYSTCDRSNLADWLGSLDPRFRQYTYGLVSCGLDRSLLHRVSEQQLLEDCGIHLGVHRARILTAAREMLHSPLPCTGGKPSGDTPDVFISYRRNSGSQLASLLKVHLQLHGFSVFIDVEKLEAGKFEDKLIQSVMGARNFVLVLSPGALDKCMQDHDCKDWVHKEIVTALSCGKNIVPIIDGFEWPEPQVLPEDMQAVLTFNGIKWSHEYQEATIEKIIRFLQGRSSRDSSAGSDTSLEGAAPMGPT

CN1[C@@H](CC(=O)c2ccccc2)CCC[C@H]1C[C@H](O)c1ccccc1
11200 and 9030 and 8370: cell count [13, 20]
0.866 and 1.18 and 1.23: fold change [13, 19]
10500 and 10100: cell count [13, 21]
108% and 77.1% and 78.1%: viability [3]
inactive: period change [1] -0.145 h | survival [2] 11.3 | parasite load remaining [3] 59.5% and 70.7% and 71% | inhibition [4] 0% | fluorescence ratio (interference) [5] 1 | fluorescence ratio [6] 1.03 | inhibition [7] 0.4% | inhibition [8] -0.1% | fluorescence ratio [9] 1.03 | z-score [10] -0.358 | mean signal [11] 245 | remaining activity [12] 122% | fold change [13, 18] 1.06 and 0.859 and 0.83 | outcome [14] | z-score [15] -0.54 and -0.495

Cc1c(O)c(=O)ccn1C
0.877 and 1.84: fold change [13, 19]
0.95: normalised cell number ([16]; measured here: mesenchymal TEM4-18 mCherry cell survival)
9520 and 10100: cell count [13, 21]
inactive: parasite load remaining [3] 103% | fluorescence ratio [6] 0.96 | inhibition [7] 1.98% | inhibition [8] 6.83% | fluorescence ratio [9] 0.92 | z-score [10] -1.2 | mean signal [11] 235 | red/green cell ratio (normalised) ([16]; actives lie on both sides, counts scaled to control wells, 1 = unselective) 0.89 | fold change [13, 18] 0.87 and 0.909 | remaining NAD [17] 10 nM | z-score [15] 0.65
77.2%: viability [3]
1.06: normalised cell number ([16]; measured here: epithelial PC-3E GFP cell survival)
8280 and 9190: cell count [13, 20]

CN1CCc2cc(Cl)c(O)cc2[C@@H](c2ccccc2)C1
inactive: period change [1] 0.17 h | parasite load remaining [3] 38.6% | inhibition [4] -1% | fluorescence ratio (interference) [5] 1 | fluorescence ratio [6] 0.96 | inhibition [7] -5.46% | inhibition [8] -6.69% | fluorescence ratio [9] 1.01 | z-score [10] -1.33 | mean signal [11] 255 | remaining activity [12] 107% | fold change [13, 18] 0.95 and 0.955 | outcome [14] | z-score [15] -0.095 and 0.675
10100 and 9370: cell count [13, 21]
1.25 and 1.04: fold change [13, 19]
9640 and 8960: cell count [13, 20]
72.6%: viability [3]
